Assay outcomes: PubChem BioAssay, National Center for Advancing Translational Sciences (NCATS)
A selection: hits, their analogues and other compounds. The true share with any hit is near 22%.
Pf growth 96h = inhibits malaria parasite growth, 96 h. P. falciparum luciferase reporter growth, 96 h. Potency, µM (titrated, usually from 28.7 µM), without a hit: at the highest dose activity change, negative = inhibition, actives largely listed as inhibitors. 320,000 tested, 6.9% active. AID 504834; further: potency means the concentration at half of the fitted maximal effect; on the % scale 0 is the no-effect control and ±100 the full control effect
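Two-generation exposure (96 h) targets delayed-death phenotype. Reporter parasites carrying integrated firefly luciferase, in red cells at 2% hematocrit and 0.05% parasitemia final, kept at 37 C, 5% CO2; luminescence loss indicates inhibition.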
LmPK inh = inhibitors of Leishmania mexicana pyruvate kinase; Q27686; purified LmPK, Kinase-Glo ATP luminescence, 1 h; Potency, µM (series often up to 57.5 µM), inactives show top-dose activity change, negative = inhibition, usual class: inhibitors; 290,000 tested, 0.37% active; further: potency means the concentration at half of the fitted maximal effect; on the % scale 0 is the no-effect control and ±100 the full control effect
Target sequence (Q27686 whole entry, looked up): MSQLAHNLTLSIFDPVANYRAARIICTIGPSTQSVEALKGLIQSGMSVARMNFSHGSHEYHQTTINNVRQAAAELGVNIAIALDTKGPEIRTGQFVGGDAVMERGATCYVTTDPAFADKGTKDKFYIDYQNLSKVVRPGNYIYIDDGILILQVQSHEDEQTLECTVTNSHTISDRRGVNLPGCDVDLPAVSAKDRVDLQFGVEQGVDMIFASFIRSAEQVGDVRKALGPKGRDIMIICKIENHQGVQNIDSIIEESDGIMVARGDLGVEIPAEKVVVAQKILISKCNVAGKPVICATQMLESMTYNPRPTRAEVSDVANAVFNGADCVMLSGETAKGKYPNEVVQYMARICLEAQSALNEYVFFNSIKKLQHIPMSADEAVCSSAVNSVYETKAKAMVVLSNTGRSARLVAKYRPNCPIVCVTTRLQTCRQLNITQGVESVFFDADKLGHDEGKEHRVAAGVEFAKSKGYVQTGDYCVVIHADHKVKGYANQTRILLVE
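qHTS format; LmPK 0.1 nM; substrates PEP 0.5 mM and ADP 0.1 mM. One-hour room-temperature incubation, then coupled luciferase luminescence; 0.5 nM enzyme wells mark activation.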
CHX counter = affects cycloheximide protein synthesis inhibition readout, counter-screen; cell reporter, cycloheximide protein synthesis inhibition counterscreen; 300,000 tested, 12% active; AID 2314; max response, %; in the data active means max response mostly above about 13%, no sharp cut-off; inactive means mostly below about 14%; further: read at 38.3 µM for the half of the compounds with a filed dose; 0% is about no effect
Shiga inhibitor = blocks Shiga toxin action in Vero cells; inhibition, % at 38.7 µM; 290,000 tested, 9.2% active; Vero cells, Shiga toxin protein synthesis inhibition reporter; in the data active means inhibition mostly above about 28%, no sharp cut-off; inactive means mostly below about 43%; further: 0% is about no effect
Pf growth 48h = P. falciparum growth inhibition at 48 hours (one generation); P. falciparum luciferase growth in erythrocytes, 48 h; Potency, µM (top dose mostly 28.7 µM), for the others: at the highest dose activity change, negative = inhibition, hits mostly inhibitors; 310,000 tested, 5.9% active; AID 504832; further: potency means the concentration at half of the fitted maximal effect; on the % scale 0 is the no-effect control and ±100 the full control effect
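Here the parasites carry a stable luciferase gene and grow inside erythrocytes in Albumax-based RPMI medium with compound for one erythrocytic cycle. Activity is scored as loss of luminescent signal.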
* hit, by the source's call; i = inactive; u = inconclusive; x = no result shown; + = active, no number; [ ] = remark or other dose. Unless noted, the call rests on the fitted dose curve; in most records, active means well fitted inhibition curve with a large enough effect; inconclusive means small, poorly fitted or top-dose-only effect, or another doubt; inactive means no such curve, though single readings can be large or run the other way.

SMILES	Pf growth 96h	LmPK inh	CHX counter	Shiga inhibitor	Pf growth 48h
O=C(N1CCCC1)C(F)(F)Oc1ccc(F)cc1	-4%	-3%	14	32*	8%
Cc1ccc(C(=O)n2nc(-c3ccccc3)nc2NCc2ccco2)cc1	150%	-2%	19*	21	6%
Cc1cccc2cc(/C=N/Nc3ccc(C(=O)O)cc3)c(Cl)nc12	384%	2%	68*	128*	217%
COCCCNC(=O)/C(C#N)=C1\N=C(NC(=O)c2cccs2)c2ccccc21	30%	6%	18*	6	6%
CCCOc1ccc(Cc2c(O)nc(SC)[nH]c2=O)cc1	-28%	0%	-3	-6	5%
Cc1ccc(F)c(C2C3C=CCC(c4cccc(-c5ccc(N(C)C)cc5)c4)C3C(=O)N2Cc2ccccc2)c1 (configuration not stated)	2.9µM*	-3%	-1	-6	2.9µM*
Cc1ccc(Cl)cc1N1CCN(C(=O)CN(C2CCCCC2)S(C)(=O)=O)CC1	10µM*	5%	-3	2	u
O=C1/C(=C/c2cccnc2)Sc2ccccc21	7.4µM*	u	13	-2	u
C=CCNc1nc(Nc2ccc(OC)cc2)nc(OCC)n1	x	4%	-3	-18	8%
COc1ccc(CCNC(=O)CN2C(=O)COc3ccc(S(=O)(=O)N4CCOCC4)cc32)cc1OC	24%	-3%	-1	-5	-3%
COc1ccccc1/C=N/NC(=O)c1cccc2ccccc12	u	2%	-3	x	-3%
CS(=O)(=O)N1CCCC(C(=O)Nc2ccc3c(c2)OCCO3)C1 (configuration not stated)	18%	-2%	12	49	9%
NC1=NC[C@H](Cc2ccc(O)cc2)N1CCc1cc(C(F)(F)F)cc(C(F)(F)F)c1	2.1µM*	4%	19*	16	5.2µM*
Cc1cc(C)c(S(=O)(=O)N2CCN(S(=O)(=O)N3CCOCC3)CC2)c(C)c1	2.3µM*	1%	-4	-2	-5%
Cc1cccc(C)c1OCCCn1c(CCNC(=O)C2CCCCC2)nc2ccccc21	x	x	-5	-2	x
CC(=O)c1ccc(N2CCN(C(=O)CCC(=O)Nc3ccc4nc(N5CCN(C)CC5)cc(C)c4c3)CC2)cc1	5%	-1%	-1	2	9.3µM*
FC(F)(F)c1cccc(-c2noc(-c3cc(-c4ccccc4)c(C(F)(F)F)s3)n2)c1	x	x	-4	5	x
COc1ccc(NC2CCCN(C(=O)c3csc(C(C)C)n3)C2)cc1 (configuration not stated)	u	5%	-2	-13	26%
COc1cccc(OCC(=O)NNC(=O)C(=O)N2CCCC2)c1	-5%	3%	-3	16	15%
COc1cc2c(cc1OC)-c1c(OC)c(OC)cc3c1[C@H](C2)N(C)CC3	3.7µM*	2%	-5	-16	u
CC1(C)C(C(=O)NN2C(=O)c3ccccc3C2=O)C1(C)C	-17%	0%	0	12	x
COc1ccccc1C1=Nn2c(COc3ccccc3)nnc2SC1	-17%	6%	-3	-9	u
Cc1ccc(N=C2C(=O)Nc3c(C)cccc32)cc1	10µM*	-9%	1	-9	1%
COc1ccc(CC(=O)Nc2cccc(-c3csc(C)n3)c2)cc1	x	1%	16	37	6%
O=C(O)C1Cc2ccccc2N2CCCC12 (configuration not stated)	1.9µM*	2%	1	4	u
SMILES	Pf growth 96h	LmPK inh	CHX counter	Shiga inhibitor	Pf growth 48h
O=C(OCc1csc(-c2ccccc2)n1)c1ccccc1O	370%	u	61*	110*	400%
COc1ccc(-c2noc(CN(C)C3CCOCC3)n2)cc1	u	-8%	13	30	-6%
O=C(Nc1nc(-c2cccs2)cs1)c1cccc(S(=O)(=O)N2CCCCCC2)c1	x	5%	21*	99*	-21%
COc1ccccc1OCC(O)CNCc1ccc2c(c1)OCO2 (configuration not stated)	1%	-6%	-1	16	-7%
CN(C(=O)Nc1ccccc1)C1CCCCC1	40%	2%	14	67	35%
COc1ccccc1C(=O)N/C(=C\c1cn(S(=O)(=O)N(C)C)c2ccccc12)C(=O)N1CCCCC1	-1%	1%	-4	-6	u
COC(=O)c1ccc(-c2ncc[nH]2)cc1	48%	2%	24*	23	14%
COC(=O)C1=C(c2ccc(-c3ccccc3)c(F)c2)C[C@@H]2CC[C@H]1N2C(=O)NCC1CC1	u	x	x	x	4.7µM*
CC(O)(c1ccccc1)C(c1ccccc1)C1CCCCN1 (configuration not stated)	u	0%	-2	1	-15%
CC(=O)c1ccc(N2CCN(S(=O)(=O)c3ccccc3)CC2)c(F)c1	u	7%	-2	-4	17%
C(=N\Nc1ccccc1)/c1nc2ccccc2s1	-64%	-6%	64*	135*	394%
CCOC(=O)C1CCCN(C(=O)c2cccc(N3C(=O)c4ccccc4C3=O)c2)C1 (configuration not stated)	-12%	x	x	x	u
Cc1nn(C)cc1/C=N/NC(=S)Nc1ccc(Cl)cc1Cl	-24%	5%	12*	+	35%
Clc1ccccc1OCCCOc1cccc2cccnc12	-74%	4%	37*	x	12%
COc1ccc(-c2n(Cc3ccccc3)c3ccccc3[n+]2Cc2ccccc2)cc1	u	5%	1	-6	0.37µM*
Cc1ccc(NS(=O)(=O)c2cc3[nH]c(=O)c(=O)[nH]c3cc2C)c(C)c1	8%	0%	-3	-5	32%
CN(C)CC(C)(C)CNS(=O)(=O)c1ccc(Cl)c(Cl)c1	5%	0%	0	-9	u
COc1cc(/C=N/NC(=O)c2cc(C)oc2C)ccc1O	32%	-1%	9	28	27%
c1ccc(-c2cc(-c3nnc4n3N=C(c3ccc5ccccc5c3)CS4)[nH]n2)cc1	u	2%	3	17	12µM*
COc1ccc(N2C3=C(C(=O)CC(C)(C)C3)C(c3ccccc3OC)C3=C2CC(C)(C)CC3=O)cc1	u	3%	0	-1	u
Cc1ccc(NC(=O)CN(C)C(=O)Nc2ccc(C)cc2)cc1	45%	-1%	22*	69*	34%
C=C1C(=O)O[C@@H]2[C@H]1[C@@H](OC(=O)/C(C)=C/C)C/C(C)=C\C(=O)/C=C(\C)[C@@H]2O	u	10%	29*	51*	u
CCCCC(c1nnnn1CS(=O)(=O)c1ccc(C)cc1)N1CCN(c2ccccc2)CC1 (configuration not stated)	x	1%	-2	-14	13µM*
Cc1ccc(C(=O)CSc2nnc(C3CC3)n2C2CC2)s1	76%	x	x	x	246%
Nc1nc(-c2ccc(NC(=O)c3ccco3)cc2)cs1	123%	-18%	17*	40*	11%
O=C(NN=C1CCCCCC1)c1cccs1	u	-3%	61*	92*	6%
